# In PubChem BioAssay (NCATS):
# Unmarked numbers belong to inactive results. Records with an inconclusive call do not appear. Calls of active or inactive are those of the source. Unless noted, the call rests on the fitted dose curve; in most records, active means well fitted curve in the direction sought with a large enough effect; inconclusive means small, poorly fitted or top-dose-only effect, or another doubt; inactive means no such curve, though single readings can be large; an effect the other way counts as inactive or inconclusive.
# Tests used:
# [1] = target: Lysosomal acid glucosylceramidase (Homo sapiens) (UniProt P04062); test: Glucocerebrosidase-p2 (AID 348; in the data active means potency below about 10 µM; further: potency means the concentration at half of the fitted maximal effect); details: purified GBA, blue fluorogenic substrate, 40 min
# How it was run: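 Compounds titrated from 0.6 nM upwards against 0.2 nM enzyme in pH 5.9 citric acid/KH2PO4, taurocholate, tween-20; blue fluorogenic substrate 80 uM, 40 min room temperature, stopped and read Ex 365/Em 440 for AC50.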
# [2] = AP1 Signaling Pathway (AID 357; active means well fitted curve in either direction with a large enough effect, not every such curve was filed as active; further: on the % scale 0 is the no-effect control and ±100 the full control effect); details: ME-180 AP-1-bla reporter, EGF-induced, beta-lactamase ratio, 5 h; at 7.69 µM (top of the series) unless noted
# How it was run: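 AP-1-bla ME-180 cells with beta-lactamase reporter under AP-1 response element, stimulated with EC50 EGF; compounds titrated, 5 hours at 37 degrees Celsius. CCF4 read at 460/530 nm ratio; positive and negative modulators judged by AC50.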
# [3] = target: Cytochrome P450 1A2 (Homo sapiens) (UniProt P05177); test: p450-cyp1a2 (AID 410; calls by dose curve; further: potency means the concentration at half of the fitted maximal effect); details: recombinant CYP1A2, luciferin-ME demethylation, luminescence; series mostly up to 57 µM
# How it was run: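 Human CYP1A2 (20nM) demethylated Luciferin-ME at its Km (100uM) in 100mM KPO4. After 10 min compound preincubation, NADPH regeneration ran the reaction 60 min at room temperature. Luciferin was read by luminescence, normalized to 57 uM furafylline.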
# [4] = Stat Signaling Pathway (AID 446; active means well fitted curve in either direction with a large enough effect, not every such curve was filed as active;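 further: ME-180 cervical cancer cells given 40 pM IL-6 alongside compound; SIE-controlled beta-lactamase reporter measured as 460/530 nm FRET emission ratio; on the % scale 0 is the no-effect control and ±100 the full control effect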); details: ME-180 (cervical carcinoma) SIE beta-lactamase reporter, IL-6 stimulated, 5 h; series mostly up to 7.69 µM
# How it was run: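 IL-6/STAT signaling read in ME-180 cells via an SIE beta-lactamase reporter. Stimulus was 40 pM IL-6 (its AC50) for 5 hrs, so both activation and inhibition register.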
# [5] = target: Glucocorticoid receptor (Homo sapiens) (UniProt P04150); test: GR-GFP Redistribution (AID 450;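 active means compounds whose dose series gives a full or clear partial fitted curve of increased nuclear translocation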; further: potency means the concentration at half of the fitted maximal effect); details: U2OS GR-GFP nuclear translocation, laser cytometry, 2 h
# [6] = target: Mitogen-activated protein kinase 10 (Mus musculus) (UniProt Q61831); test: JNK3 AlphaScreen Assay (AID 530; active means well fitted curve in either direction with a large enough effect, not every such curve was filed as active;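 further: kinase came from lysate of stimulated human HepG2 cells; signal reports phosphorylation of biotinylated GST-cJun 1-79 at Ser73 with 10 µM ATP; on the % scale 0 is the no-effect control and ±100 the full control effect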); details: JNK3 lysate, c-Jun phosphorylation; series mostly up to 57.1 µM
# How it was run: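 qHTS format: compounds tested as titrations against IL-1beta/TNF-alpha-activated HepG2 lysate JNK3 with biotin-GST-cJun substrate and 10 uM ATP at room temperature. Loss of anti-phospho-cJun AlphaScreen signal indicates inhibition.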
# [7] = target: Cytochrome P450 3A4 (Homo sapiens) (UniProt P08684); test: qHTS Assay for Activators of Cytochrome P450 3A4 (AID 885); details: recombinant CYP3A4, Luciferin-PPXE luminescence, 60 min; series mostly up to 57.1 µM; further: nearly all actives have a fitted effect of over 65% in size
# How it was run: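 Quantitative HTS format: compounds preincubated with 20nM human CYP3A4 and Luciferin-PPXE substrate at KM, reaction started by NADPH regeneration, stopped after 60 min, luciferase luminescence read 20 min later.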
# [8] = target: Dual specificity protein kinase CLK4 (Homo sapiens) (UniProt Q9HAZ1); test: qHTS Assay for Inhibitors of CDC-like Kinase 4 (Kinase-Glo Assay) (AID 1770); details: recombinant Clk4, Kinase-Glo ATP depletion luminescence; series mostly up to 66.7 µM; further: potency means the concentration at half of the fitted maximal effect; nearly all actives have a fitted effect of over 65% in size
# How it was run: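 25 nM Clk4 with 100 uM RS repeat peptide and 1 uM ATP (final) in Tris pH7.5, 10 mM MgCl2, 4.5 h at room temperature. Remaining ATP measured by Kinase-Glo luciferase luminescence.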
# [9] = target: Dual specificity protein kinase CLK4 (Homo sapiens) (UniProt Q9HAZ1); test: qHTS Assay for Inhibitors of CDC-like Kinase 4 (ADP-Glo Assay) (AID 1771); details: recombinant CLK4, ADP-Glo luminescence; series mostly up to 80 µM; further: potency means the concentration at half of the fitted maximal effect; nearly all actives have a fitted effect of over 70% in size
# How it was run: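 Clk4 (25 nM) was incubated 1 hr at room temperature with 100 uM RS repeat peptide and 1 uM ATP in buffer with 2 mM MgCl2, 0.5 mM EGTA, 2.5 mM DTT. ADP formed was quantified by ADP-Glo luminescence.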
# [10] = target: Dual specificity protein kinase CLK4 (Homo sapiens) (UniProt Q9HAZ1); test: qHTS Assay for Inhibitors of CDC-like Kinase 4 (ADP-FP Assay) (AID 1795); details: Transcreener ADP fluorescence polarization; series mostly up to 50 µM; further: potency means the concentration at half of the fitted maximal effect; nearly all actives have a fitted effect of over 60% in size
# How it was run: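 Recombinant Clk4 (6.25 nM) phosphorylated 100 uM RS repeat peptide with 1 uM ATP in 25 mM Tris pH 7.5, 10 mM MgCl2, 0.5 mM EGTA, 2.5 mM DTT, 0.01% Triton X-100 for 1 h. ADP was detected by Transcreener ADP2 competitive fluorescence polarization after 30 min at room temperature.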
# [11] = target: Ubiquitin carboxyl-terminal hydrolase 1 (Homo sapiens) (UniProt O94782); test: Inhibitors of USP1/UAF1: Pilot qHTS (AID 504865); details: purified USP1/UAF1, Ub-rhodamine cleavage fluorescence; series mostly up to 54.9 µM;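 further: rhodamine fluorescence freed from ubiquitin-rhodamine substrate followed over time; top concentration of the series differs between compounds; on the % scale 0 is the no-effect control and ±100 the full control effect; nearly all actives have a fitted effect of over 35% in size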
# How it was run: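 USP1/UAF1 complex at 1 nM preincubated 15 min at room temperature with compound, then Ub-Rho substrate added at 150 nM final. Fluorescence (480/540 nm) read kinetically in 50 mM HEPES pH 7.8, 0.5 mM EDTA, 1 mM TCEP, 0.1 mg/ml BSA, 0.01% Tween-20.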
# [12] = target: Glucocorticoid receptor (Homo sapiens) (UniProt P04150); test: GR-EFC Redistribution (AID 451; calls by dose curve; further: potency means the concentration at half of the fitted maximal effect); details: CHO-K1 GR-EFC translocation, beta-gal luminescence, 2 h
# How it was run: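 CHO-K1 cells expressing nuclear EA and GR-ED fragments of b-gal; compounds titrated up to 46 uM final, 2 h at 37 C. GR nuclear translocation read as complemented b-gal luminescence after 1 h RT detection.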
# [13] = target: Cytochrome P450 2C19 (Homo sapiens) (UniProt P33261); test: qHTS Assay for Inhibitors and Substrates of Cytochrome P450 2C19 (AID 899); details: recombinant CYP2C19, luciferin-H EGE luminescence; series mostly up to 57.1 µM; further: potency means the concentration at half of the fitted maximal effect; nearly all actives have a fitted effect of over 60% in size
# How it was run: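 5 nM human CYP2C19 with 10uM Luciferin-H EGE (at KM) in 50mM KPO4, compound preincubated 10 min at 37C, then NADPH regeneration for 60 min at 37C. Luciferin read by luminescence after detection reagent; normalized to 57uM ketoconazole as full inhibition.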
# Sequence of Dual specificity protein kinase CLK4 (Homo sapiens) (Q9HAZ1 whole entry, looked up): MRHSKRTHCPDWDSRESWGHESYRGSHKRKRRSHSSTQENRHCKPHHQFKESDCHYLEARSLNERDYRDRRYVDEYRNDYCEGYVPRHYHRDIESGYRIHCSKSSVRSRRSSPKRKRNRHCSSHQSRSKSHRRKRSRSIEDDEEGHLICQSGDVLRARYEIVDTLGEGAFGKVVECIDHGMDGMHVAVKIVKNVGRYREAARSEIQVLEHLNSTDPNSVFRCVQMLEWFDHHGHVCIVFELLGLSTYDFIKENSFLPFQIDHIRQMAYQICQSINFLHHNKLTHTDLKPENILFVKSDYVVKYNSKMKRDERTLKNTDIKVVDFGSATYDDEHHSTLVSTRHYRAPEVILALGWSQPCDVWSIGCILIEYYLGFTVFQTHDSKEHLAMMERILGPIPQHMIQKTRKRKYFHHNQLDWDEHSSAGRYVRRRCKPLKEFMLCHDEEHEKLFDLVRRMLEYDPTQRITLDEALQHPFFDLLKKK
# Sequence of Glucocorticoid receptor (Homo sapiens) (P04150 whole entry, looked up, the tested form may be a part): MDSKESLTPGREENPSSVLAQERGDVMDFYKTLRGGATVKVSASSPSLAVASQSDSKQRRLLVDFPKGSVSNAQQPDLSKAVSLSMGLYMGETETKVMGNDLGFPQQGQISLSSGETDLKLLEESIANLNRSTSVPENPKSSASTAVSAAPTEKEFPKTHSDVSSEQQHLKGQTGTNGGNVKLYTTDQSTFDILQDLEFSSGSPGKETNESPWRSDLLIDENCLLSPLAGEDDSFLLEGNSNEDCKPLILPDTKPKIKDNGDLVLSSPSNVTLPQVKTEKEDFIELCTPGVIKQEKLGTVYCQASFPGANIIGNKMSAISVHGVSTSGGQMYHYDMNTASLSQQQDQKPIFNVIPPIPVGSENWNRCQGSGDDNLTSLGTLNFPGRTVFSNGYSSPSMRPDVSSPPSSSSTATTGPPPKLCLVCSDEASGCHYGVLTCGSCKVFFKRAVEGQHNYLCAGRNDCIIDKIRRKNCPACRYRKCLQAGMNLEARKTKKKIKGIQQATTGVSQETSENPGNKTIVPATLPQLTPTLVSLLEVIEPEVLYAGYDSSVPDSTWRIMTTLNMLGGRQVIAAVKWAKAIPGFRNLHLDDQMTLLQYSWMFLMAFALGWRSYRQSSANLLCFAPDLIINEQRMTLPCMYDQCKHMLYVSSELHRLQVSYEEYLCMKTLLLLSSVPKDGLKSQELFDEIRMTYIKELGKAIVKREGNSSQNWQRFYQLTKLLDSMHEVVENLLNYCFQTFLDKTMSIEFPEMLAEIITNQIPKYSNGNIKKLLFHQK
# Sequence of Cytochrome P450 1A2 (Homo sapiens) (P05177 whole entry, looked up): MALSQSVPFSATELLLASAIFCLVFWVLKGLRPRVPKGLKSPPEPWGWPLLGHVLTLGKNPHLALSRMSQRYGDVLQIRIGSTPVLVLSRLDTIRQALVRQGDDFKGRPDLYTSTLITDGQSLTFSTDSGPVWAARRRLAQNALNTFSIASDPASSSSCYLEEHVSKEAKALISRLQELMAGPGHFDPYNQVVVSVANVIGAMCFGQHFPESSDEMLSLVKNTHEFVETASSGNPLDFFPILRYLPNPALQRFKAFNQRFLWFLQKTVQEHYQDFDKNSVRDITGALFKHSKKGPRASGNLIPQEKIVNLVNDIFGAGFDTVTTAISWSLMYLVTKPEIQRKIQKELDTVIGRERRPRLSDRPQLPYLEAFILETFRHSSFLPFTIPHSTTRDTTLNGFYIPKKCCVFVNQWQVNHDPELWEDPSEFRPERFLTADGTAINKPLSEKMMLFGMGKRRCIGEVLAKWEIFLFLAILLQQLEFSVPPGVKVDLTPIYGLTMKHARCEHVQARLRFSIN
# Sequence of Lysosomal acid glucosylceramidase (Homo sapiens) (P04062 whole entry, looked up): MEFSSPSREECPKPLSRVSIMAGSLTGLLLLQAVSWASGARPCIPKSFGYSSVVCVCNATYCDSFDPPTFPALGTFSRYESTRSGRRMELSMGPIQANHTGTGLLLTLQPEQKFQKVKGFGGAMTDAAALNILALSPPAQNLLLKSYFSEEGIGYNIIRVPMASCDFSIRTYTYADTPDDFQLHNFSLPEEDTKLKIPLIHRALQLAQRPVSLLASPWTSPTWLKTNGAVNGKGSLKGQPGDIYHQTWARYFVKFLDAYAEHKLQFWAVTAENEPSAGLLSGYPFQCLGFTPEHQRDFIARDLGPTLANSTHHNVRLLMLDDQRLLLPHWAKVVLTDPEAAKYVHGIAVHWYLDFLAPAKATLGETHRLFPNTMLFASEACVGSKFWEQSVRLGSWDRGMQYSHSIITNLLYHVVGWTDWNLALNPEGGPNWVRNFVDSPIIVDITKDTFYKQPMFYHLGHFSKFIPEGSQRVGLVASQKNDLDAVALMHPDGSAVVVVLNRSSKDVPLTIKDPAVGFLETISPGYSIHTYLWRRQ
# Sequence of Ubiquitin carboxyl-terminal hydrolase 1 (Homo sapiens) (O94782 whole entry, looked up): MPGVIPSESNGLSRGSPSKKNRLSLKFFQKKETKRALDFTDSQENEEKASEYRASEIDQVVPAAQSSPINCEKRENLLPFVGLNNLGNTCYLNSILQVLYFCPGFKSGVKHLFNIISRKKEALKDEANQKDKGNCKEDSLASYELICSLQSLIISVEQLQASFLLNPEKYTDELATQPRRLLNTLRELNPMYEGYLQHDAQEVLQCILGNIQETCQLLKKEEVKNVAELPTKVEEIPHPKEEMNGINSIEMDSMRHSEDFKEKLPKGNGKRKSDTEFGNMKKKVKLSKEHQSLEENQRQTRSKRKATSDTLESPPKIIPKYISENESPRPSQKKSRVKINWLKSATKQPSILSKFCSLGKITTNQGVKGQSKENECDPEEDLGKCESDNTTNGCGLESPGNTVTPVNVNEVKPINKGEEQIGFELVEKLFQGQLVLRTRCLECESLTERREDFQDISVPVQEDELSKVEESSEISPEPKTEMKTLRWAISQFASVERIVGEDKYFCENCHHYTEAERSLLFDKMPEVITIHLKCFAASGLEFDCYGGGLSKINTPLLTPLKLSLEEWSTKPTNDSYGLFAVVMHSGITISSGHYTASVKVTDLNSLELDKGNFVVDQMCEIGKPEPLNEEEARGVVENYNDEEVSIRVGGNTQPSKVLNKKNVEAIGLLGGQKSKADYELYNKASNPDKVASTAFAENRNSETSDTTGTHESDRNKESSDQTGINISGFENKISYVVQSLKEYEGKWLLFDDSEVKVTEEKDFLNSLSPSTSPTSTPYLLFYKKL
# Sequence of Cytochrome P450 2C19 (Homo sapiens) (P33261 whole entry, looked up): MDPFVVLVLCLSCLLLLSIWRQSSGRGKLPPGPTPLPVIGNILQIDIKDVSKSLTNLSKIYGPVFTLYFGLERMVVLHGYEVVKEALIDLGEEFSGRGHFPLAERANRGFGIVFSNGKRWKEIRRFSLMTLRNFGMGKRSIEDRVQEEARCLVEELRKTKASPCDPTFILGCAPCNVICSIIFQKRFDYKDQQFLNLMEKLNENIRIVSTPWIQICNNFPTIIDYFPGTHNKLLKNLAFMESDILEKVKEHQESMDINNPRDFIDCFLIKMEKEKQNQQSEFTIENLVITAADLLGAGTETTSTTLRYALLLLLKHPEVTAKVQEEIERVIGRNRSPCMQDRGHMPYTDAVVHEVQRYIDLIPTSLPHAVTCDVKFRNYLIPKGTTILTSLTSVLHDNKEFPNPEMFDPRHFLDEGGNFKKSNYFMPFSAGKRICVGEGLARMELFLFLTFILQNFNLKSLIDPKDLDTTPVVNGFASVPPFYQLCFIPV
# Sequence of Cytochrome P450 3A4 (Homo sapiens) (P08684 whole entry, looked up): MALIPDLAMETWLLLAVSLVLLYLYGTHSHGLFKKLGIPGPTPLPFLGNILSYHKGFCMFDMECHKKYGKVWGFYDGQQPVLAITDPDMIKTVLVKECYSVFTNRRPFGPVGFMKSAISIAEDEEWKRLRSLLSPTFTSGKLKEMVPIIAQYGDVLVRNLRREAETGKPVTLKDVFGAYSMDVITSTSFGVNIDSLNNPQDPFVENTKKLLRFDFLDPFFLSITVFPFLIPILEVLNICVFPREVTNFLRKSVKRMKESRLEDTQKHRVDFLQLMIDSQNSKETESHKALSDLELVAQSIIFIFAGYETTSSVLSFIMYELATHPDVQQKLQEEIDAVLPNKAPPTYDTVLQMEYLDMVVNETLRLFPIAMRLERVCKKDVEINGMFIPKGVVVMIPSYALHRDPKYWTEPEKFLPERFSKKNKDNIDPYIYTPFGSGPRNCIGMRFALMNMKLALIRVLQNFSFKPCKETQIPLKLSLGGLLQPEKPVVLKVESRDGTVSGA
SMILES,Potency [1] [µM],"activity change, negative = inhibition [2] [%]",Potency [3],outcome [4],Potency [5] [µM],Potency [6],outcome [7],Potency [8],Potency [9],Potency [10],Potency [11],Potency [12] [µM],Potency [13]
c1ccc(Nc2nc(-c3cccnc3)nc3ccccc23)cc1,> 11.4,6.52,0.398 µM (active),inactive,> 46,inactive,inactive,2.51 µM (active),3.55 µM (active),2 µM (active),inactive,,
CCNc1ncc2ncc(=O)n(Cc3cccc(OC)c3)c2n1,> 11.4,-7.38,3.98 µM (active),inactive,,inactive,,3.16 µM (active),3.16 µM (active),11.2 µM (active),inactive,> 46,2 µM (active)
